Compound activity from PubChem.
CYP2C19 act – increases human CYP2C19 enzyme activity. AID 1025. recombinant CYP2C19, luciferin-H EGE luminescence; active compounds read high; 0 = fully inhibited enzyme, 1 = untreated enzyme. P33261. activation factor at 5 µM. 96,000 tested, under 10 active;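 active means activation factor of at least 2 at 5 µM in the primary screen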;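 further: 0 = wells with 2.5 mM tranylcypromine and 1 = vehicle-only wells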
Cav3 T inh – human Cav3.2 channel inhibition, primary screen; O95180; Cav3.2-expressing cells, Fluo-4 calcium fluorescence FDSS; active compounds read low; B-score at 10 µM; hit rate 4% among 100,000;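 active means single-dose well whose peak fluorescence ratio is a statistical outlier from its plate by either plate-standardised score or position-corrected B-score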
CYP2C19 inhib – blocks human cytochrome P450 2C19; inhibition, % at 5 µM; AID 778; hit rate 21% among 96,000; CYP2C19 Supersomes, luciferin-H EGE luminescence, 30 min;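 active means CYP2C19 inhibition above a set limit at 5 µM in the primary screen, cut at about 50% in these data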;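 further: plate controls were negative control wells for no effect and 2.5 mM tranylcypromine positive control for full effect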
CYP2C9 activ – CYP2C9 (human) activation | AID 1024 | P11712 | activation factor at 5 µM | recombinant CYP2C9, luciferin-H conversion, luminescence; active compounds read high; factor 1 = untreated enzyme, 0 = blocked | hit rate 1.4% among 96,000;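 active means activation factor of 2 or more for CYP2C9 at a 5 µM dose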;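 further: 0 = sulfaphenazole-blocked wells and 1 = vehicle-only wells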
Target sequence (P11712 whole entry, looked up): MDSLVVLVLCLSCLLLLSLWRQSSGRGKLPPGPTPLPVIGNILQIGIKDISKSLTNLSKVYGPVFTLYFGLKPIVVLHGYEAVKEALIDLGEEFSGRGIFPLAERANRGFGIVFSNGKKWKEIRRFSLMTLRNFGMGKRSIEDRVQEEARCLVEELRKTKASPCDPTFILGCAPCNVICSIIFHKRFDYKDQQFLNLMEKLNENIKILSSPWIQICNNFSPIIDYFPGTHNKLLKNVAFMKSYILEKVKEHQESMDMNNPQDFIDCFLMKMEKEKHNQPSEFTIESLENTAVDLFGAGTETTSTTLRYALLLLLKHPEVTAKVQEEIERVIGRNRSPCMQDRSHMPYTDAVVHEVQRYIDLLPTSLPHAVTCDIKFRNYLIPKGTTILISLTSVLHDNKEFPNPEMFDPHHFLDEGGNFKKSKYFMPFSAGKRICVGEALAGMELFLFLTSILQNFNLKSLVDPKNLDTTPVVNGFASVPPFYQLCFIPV
CYP2C9 inh – human CYP2C9 inhibition. AID 777. inhibition, % at 5 µM. hit rate 20% among 96,000. CYP2C9 Supersomes, luciferin-H conversion, luminescence. P11712;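 active means blocking of liver enzyme CYP2C9 beyond about 50% at 5 µM, limit read from the data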
* marks the source's active call; other numbers are inactive results. The list is not random: actives were taken first. Their share in the collection is about 27%.

How did COc1cccc(-c2cc(C(=O)Nc3nc4ccccc4s3)c3ccccc3n2)c1 do in these assays?
CYP2C19 act: 0.8; Cav3 T inh: -1.6; CYP2C19 inhib: 22; CYP2C9 activ: 0.5; CYP2C9 inh: 51*

How did O=C(c1cn(-c2ccccc2)nc1-c1cccs1)N1CCN(c2ccccc2)CC1 do in these assays?
CYP2C19 act: 0; Cav3 T inh: -3.7; CYP2C19 inhib: 96*; CYP2C9 activ: 0; CYP2C9 inh: 98*

How did CCC(c1nnnn1CCC(C)C)N1CCC(C(N)=O)CC1 (stereo unspecified) do in these assays?
CYP2C19 act: 1.2; Cav3 T inh: 0.92; CYP2C19 inhib: -18; CYP2C9 activ: 1.1; CYP2C9 inh: -7

How did CC(C)OC(=O)c1c2nc3ccccc3nc2n2c1[nH]c(=O)c1ccccc12 do in these assays?
CYP2C19 act: 1.1; CYP2C19 inhib: -7; CYP2C9 activ: 0.9; CYP2C9 inh: 15

Results for CCOc1ccccc1C(=O)N1c2ccccc2Sc2ccccc21 ?
CYP2C19 act: 0.1; Cav3 T inh: -5.6*; CYP2C19 inhib: 87*; CYP2C9 activ: 0; CYP2C9 inh: 98*

How did COc1ccc(/C=C/C(=O)c2ccccc2)cc1COc1ccccc1F do in these assays?
CYP2C19 act: 0.6; Cav3 T inh: -4.2*; CYP2C19 inhib: 41; CYP2C9 activ: 0.3; CYP2C9 inh: 74*

Results for COCCCNC(=O)/C=C/c1ccc(Cl)cc1 ?
CYP2C19 act: 1.1; Cav3 T inh: 0.043; CYP2C19 inhib: -10; CYP2C9 activ: 1; CYP2C9 inh: -2

Results for CCc1noc(C)c1C(=O)NCCc1ccc(OC)c(OC)c1 ?
CYP2C19 act: 0.9; Cav3 T inh: 0.89; CYP2C19 inhib: 12; CYP2C9 activ: 0.9; CYP2C9 inh: 7

Results for COc1ccc(-c2ccc(/C=C3\C(=O)N(c4ccccc4)N=C3c3ccccc3)o2)c([N+](=O)[O-])c1 ?
CYP2C19 act: 0.4; Cav3 T inh: 0.056; CYP2C19 inhib: 56*; CYP2C9 activ: 0.3; CYP2C9 inh: 71*

What do the screens show for `COc1ccc(S(=O)(=O)n2nc(OC(=O)c3cccs3)cc2N)cc1`?
CYP2C19 act: 0.8; Cav3 T inh: -1.2; CYP2C19 inhib: 18; CYP2C9 activ: 0.3; CYP2C9 inh: 73*

How did COc1ccc(-c2cc(NCCc3ccncc3)n3ncnc3n2)cc1 do in these assays?
CYP2C19 act: 0.5; Cav3 T inh: 2.1; CYP2C19 inhib: 49; CYP2C9 activ: 0.3; CYP2C9 inh: 70*

Results for CCn1c(=NC(=O)CN2C(=O)CCC2=O)sc2c(C)cc(C)cc21 ?
CYP2C19 act: 0.8; Cav3 T inh: 0.34; CYP2C19 inhib: 17; CYP2C9 activ: 1.8; CYP2C9 inh: -76

How did CCc1ccc(CC)c(S(=O)(=O)Nc2ccc(O)c(C(=O)O)c2)c1 do in these assays?
CYP2C19 act: 0.9; Cav3 T inh: -0.029; CYP2C19 inhib: 6; CYP2C9 activ: 0.2; CYP2C9 inh: 77*

Results for COc1cccc(CNCCSc2nnnn2C)c1OC ?
CYP2C19 act: 0.2; Cav3 T inh: 0.72; CYP2C19 inhib: 77*; CYP2C9 activ: 1; CYP2C9 inh: -3

Results for COc1cc(NC(=O)c2ccco2)ccc1NC(=O)c1ccccc1Cl ?
CYP2C19 act: 0.5; Cav3 T inh: 0.54; CYP2C19 inhib: 51*; CYP2C9 activ: 0.3; CYP2C9 inh: 72*

How did CC1CCN(C(c2ccccc2)c2nnnn2C(C)(C)C)CC1 (stereo unspecified) do in these assays?
CYP2C19 act: 0.9; Cav3 T inh: -0.05; CYP2C19 inhib: 10; CYP2C9 activ: 1; CYP2C9 inh: -3

What do the screens show for `Cc1c(C(=O)NCC2COc3ccccc3O2)oc2ccc(S(=O)(=O)N(C)C3CCCCC3)cc12` (stereo unspecified)?
CYP2C19 act: 0.5; Cav3 T inh: -4.3*; CYP2C19 inhib: 49; CYP2C9 activ: 0; CYP2C9 inh: 95*

What do the screens show for `O=C(CSc1nnc(-c2ccc(O)cc2)o1)N1CCOCC1`?
CYP2C19 act: 1; Cav3 T inh: 0.6; CYP2C19 inhib: -5; CYP2C9 activ: 2.5*; CYP2C9 inh: -148

Results for COc1ccc(CNC(=O)c2cnc3scc(C)n3c2=O)cc1 ?
CYP2C19 act: 0.5; Cav3 T inh: 0.48; CYP2C19 inhib: 50; CYP2C9 activ: 1; CYP2C9 inh: 3

What do the screens show for `Cc1c(C#N)c2ccccc2n1CC(=O)NCc1cccnc1`?
CYP2C19 act: 0.3; Cav3 T inh: 0.36; CYP2C19 inhib: 71*; CYP2C9 activ: 0.5; CYP2C9 inh: 54*

What do the screens show for `CCCN(CCC)S(=O)(=O)c1ccc(NC(=O)Cc2cccs2)cc1`?
CYP2C19 act: 0.5; Cav3 T inh: -2.8; CYP2C19 inhib: 50*; CYP2C9 activ: 0.2; CYP2C9 inh: 84*

Results for COC(=O)c1cc(C(=O)OC)cc(-n2c(C)cc(C(=O)CC#N)c2C)c1 ?
CYP2C19 act: 0.7; Cav3 T inh: -0.64; CYP2C19 inhib: 34; CYP2C9 activ: 0.3; CYP2C9 inh: 69*

Results for CSC1=N/C(=C\c2cccc(F)c2)C(=O)S1 ?
CYP2C19 act: 1.1; Cav3 T inh: -0.035; CYP2C19 inhib: -10; CYP2C9 activ: 1.2; CYP2C9 inh: -19

Results for C[C@@H]1CC=C[C@H]2[C@H]1C(=O)N(Cc1ccccc1)[C@H]2c1cccc([N+](=O)[O-])c1 ?
Cav3 T inh: -0.57

What do the screens show for `COC(=O)c1ccc(NC(=O)CSCC(=O)OCC(=O)c2ccc(Br)cc2)cc1`?
CYP2C19 act: 0.8; Cav3 T inh: -0.73; CYP2C19 inhib: 20; CYP2C9 activ: 0.7; CYP2C9 inh: 28

What do the screens show for `Cc1cc(-c2ccccc2)nc2cc(C(=O)N(Cc3ccccc3)Cc3ccccc3)nn12`?
Cav3 T inh: -0.37

What do the screens show for `O=C(Nc1nccs1)c1ccc(COc2ccccc2Br)o1`?
CYP2C19 act: 0.1; Cav3 T inh: -1.2; CYP2C19 inhib: 88*; CYP2C9 activ: 0.1; CYP2C9 inh: 91*

What do the screens show for `COc1cccc(NC(=O)c2ccc3c(c2)N(CC(=O)N2CCCCC2)C(=O)C(C)(C)O3)c1`?
CYP2C19 act: 0.9; Cav3 T inh: 1.6; CYP2C19 inhib: 12; CYP2C9 activ: 0.4; CYP2C9 inh: 64*

What do the screens show for `CCOC(=O)c1c(CN2CCCCC2)oc2ccc(O)cc12`?
CYP2C19 act: 1; Cav3 T inh: 0.81; CYP2C19 inhib: 4; CYP2C9 activ: 1.1; CYP2C9 inh: -10

Results for Cc1ccc(C)n1NC(=O)c1ccc(Cl)cc1Cl ?
CYP2C19 act: 0.9; Cav3 T inh: -1.5; CYP2C19 inhib: 12; CYP2C9 activ: 1.4; CYP2C9 inh: -36

Results for CCN1CCCC1CNC(=O)Cn1cccc1C(=O)c1ccccc1C (stereo unspecified) ?
CYP2C19 act: 0.8; Cav3 T inh: 0.88; CYP2C19 inhib: 21; CYP2C9 activ: 0.9; CYP2C9 inh: 15

Results for CCOC(=O)C1=C(C)NC(=O)NC1c1c(O)ccc2ccccc12 (stereo unspecified) ?
CYP2C19 act: 0.1; Cav3 T inh: -0.75; CYP2C19 inhib: 86*; CYP2C9 activ: 1; CYP2C9 inh: -5
